A short description of assay [1]: qHTS assay to identify small molecule HDAC inhibitors (AID 1259364). Also: potency is read from the fitted curve at half-maximal effect.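 Also: wild-type HCT-116 cells with endogenous class I/II HDAC activity; nearly all actives have a fitted effect of over 45% in size.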 The method, boiled down: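 Screening used wild-type human colon HCT-116 cells incubated overnight, dosed with compounds for 2 hours, and assayed with a homogeneous luminogenic HDAC I/II reagent for 30 minutes at room temperature.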
Assay [2] can be described thus: qHTS assay to identify small molecule HDAC inhibitors - cell viability counter screen (AID 1259365). Also: series mostly up to about 92 µM; nearly all actives have a fitted effect of over 50% in size. The method, boiled down:
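Counter screen in wild-type HCT-116 cells: compounds dissolved in DMSO are pin-transferred onto overnight-plated cells and left 2hr at 37C. ATP-based CellTiter-Glo luminescence then measures viable cells.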
A general note: In qHTS, concentration-response curves come from the screen itself.

Assay [3] is described as follows: qHTS assay to identify small molecule agonists of the sonic hedgehog signaling (Shh) pathway - cell viability counter screen (AID 1259366). Also: nearly all actives have a fitted effect of over 50% in size. The method, boiled down:
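Cells are plated at 2,000 per well and left 4hr at 37C, 5% CO2 before compound addition. After 23hr of treatment, CellTiter-Fluor reagent is added for 1hr at 37C and fluorescence is measured.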

Assay [4] in a line: qHTS assay to identify small molecule antagonists of the sonic hedgehog signaling (Shh) pathway - cell viability counter screen (AID 1259367). Also: nearly all actives have a fitted effect of over 55% in size. In outline: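 Fluorescence read-out (CellTiter-Fluor, 1 hr at 37C) taken after 23 hr compound treatment of 3T3 Gli1-Luc cells stimulated with conditioned medium. Cells were seeded at 2,000 per well and pre-incubated 4 hr.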
The nature of assay [5]: qHTS assay to identify small molecule agonists of the sonic hedgehog signaling (Shh) pathway (AID 1259368; calls by dose curve;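 also: NIH/3T3-derived 3T3Gli1-Luc cells carrying a stable Gli1-driven firefly luciferase reporter; series mostly up to about 92 µM; nearly all actives have a fitted effect of over 15% in size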). The method, boiled down:
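Hedgehog pathway agonism scored by increased firefly luciferase luminescence in 3T3Gli1-Luc cells treated 24 hr at 37 C; detection used a 30 min room-temperature reagent incubation.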

The nature of assay [6]: qHTS assay to identify small molecule antagonists of the sonic hedgehog signaling (Shh) pathway (AID 1259369; calls by dose curve; also: nearly all actives have a fitted effect of over 45% in size; also: potency is read from the fitted curve at half-maximal effect). The method, boiled down:
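NIH/3T3 stable Gli1-Luc clone, 2,000 cells/well, 4hr settle; cpd + conditioned medium 24hr; Luc reagent 30min RT; luminescence.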

The target of assay [7] is Estrogen receptor beta (Homo sapiens) (UniProt Q92731). The experiment in a line: qHTS assay to identify small molecule antagonists of the estrogen receptor beta (ER-beta) signaling pathway (AID 1259378; active = well fitted inhibition curve with a large enough effect in the signal ratio in the repeat runs, not every such curve was filed as active; the % refers to the signal ratio). In outline: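 ER-beta-UAS-bla HEK293T cells in 2% charcoal-stripped FBS medium treated with compound plus 1nM final 17-beta-estradiol for 16 hr at 37C. Beta-lactamase reporter read by FRET substrate fluorescence after 2 hours at room temperature.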

Assay [8] can be described thus: qHTS assay to identify small molecule agonists of the androgen receptor (AR) signaling pathway in the presence of an antagonist - cell viability counter screen (AID 1259379). Also: nearly all actives have a fitted effect of over 25% in size. Also: potency is read from the fitted curve at half-maximal effect. In outline: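 MDA-kb2 viability measured by CellTiter-Fluor fluorescence in the same wells as the luciferase signal; nilutamide 3.0uM final; 15-point compound titration; 16 hr at 37C.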
Assay [9] in a line: qHTS assay to identify small molecule agonists of the estrogen receptor beta (ER-beta) signaling pathway - cell viability counter screen (AID 1259380). Also: nearly all actives have a fitted effect of over 30% in size. Also: potency is read from the fitted curve at half-maximal effect. In outline:
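Measured: luminescence from CellTiter-Glo after 30 min at room temperature, added to wells already read for the LiveBLAzer FRET reporter (2 hr substrate); ER-beta-UAS-bla HEK293T cells had 16 hr compound treatment at 37C, 5% CO2.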

In assay [10] the target is Estrogen receptor beta (Homo sapiens) (UniProt Q92731). The assay can be described thus: qHTS assay to identify small molecule agonists of the estrogen receptor beta (ER-beta) signaling pathway (AID 1259377; active = well fitted activation curve with a large enough effect in the signal ratio in the repeat runs, not every such curve was filed as active; the % refers to the signal ratio; also: potency is read from the fitted curve at half-maximal effect). The method, boiled down:
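Agonist mode cell assay in GripTite HEK293T cells expressing an ER-beta fusion that drives beta-lactamase from an Upstream Activator Sequence; 16 hr compound exposure at 37C, then 2 h LiveBLAzer B/G FRET substrate at room temperature, fluorescence read-out.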

This passage reports Potency and outcome results from PubChem BioAssay (Tox21).

The structures appear in SMILES notation. Values joined by “and” are separate entries in the source; they are usually repeats but may differ in a detail not shown here. Equal values may be shown once. Results filed as inconclusive are left out. A structure can be active in one record and inactive in another. Active and inactive are the calls of the source. Unless noted, calls follow the shape of the dose curve; as a rule, active = well fitted curve in the direction sought with a large enough effect in the repeat runs; inconclusive = weak or mixed curves; inactive = no such curve, though single readings can be large; an effect the other way counts as inactive or inconclusive.

Sequence of Estrogen receptor beta (Homo sapiens) (Q92731 whole entry, looked up, the tested form may be a part): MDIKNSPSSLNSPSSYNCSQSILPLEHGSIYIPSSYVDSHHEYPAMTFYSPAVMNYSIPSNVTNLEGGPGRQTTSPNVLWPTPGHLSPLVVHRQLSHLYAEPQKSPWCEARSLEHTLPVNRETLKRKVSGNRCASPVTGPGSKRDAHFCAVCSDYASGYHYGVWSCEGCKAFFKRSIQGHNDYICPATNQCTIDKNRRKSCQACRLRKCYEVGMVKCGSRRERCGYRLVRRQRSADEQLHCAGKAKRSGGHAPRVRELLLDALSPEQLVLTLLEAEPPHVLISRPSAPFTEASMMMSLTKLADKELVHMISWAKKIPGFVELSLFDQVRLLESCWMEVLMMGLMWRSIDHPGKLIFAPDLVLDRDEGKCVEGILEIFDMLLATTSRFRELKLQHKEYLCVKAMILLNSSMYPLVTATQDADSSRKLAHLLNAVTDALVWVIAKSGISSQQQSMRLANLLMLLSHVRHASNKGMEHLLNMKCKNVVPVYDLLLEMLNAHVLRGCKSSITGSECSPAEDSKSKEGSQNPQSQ

In the case of `CCCCCCOCCO`, the Potency result in assay [1], in assay [3], in assay [4], in [6], in assay [7] and in assay [8] was “inactive” in each case. Besides, the Potency entry in assay [9] was “inactive”. In addition, the result in assay [2] and in [5] was inactive.
With `CC1=CC(=O)NS(=O)(=O)O1`, the Potency entry in assay [1], in assay [3], in [4], in assay [6], in assay [7] and in assay [8] was “inactive” each time. Moreover, in [9], the Potency result was “inactive”. The result in assay [2] and in [5] was inactive.
Take `COc1ccc(Cl)cc1C(=O)NCCc1ccc(S(=O)(=O)NC(=O)NC2CCCCC2)cc1`: the Potency result in assay [1], in assay [3], in assay [4], in [6], in [7] and in [8] was “inactive” in each case. Besides, the result in assay [2] and in assay [5] was inactive. The Potency in assay [9] is 48.6 µM (active).
On to `CC(=O)CC(=O)Nc1ccccc1C`, for which the Potency result in assay [1], in assay [3], in [4], in assay [6], in [10] and in assay [7] was “inactive” in each case. For the same compound, the Potency result in [8] and in assay [9] was “inactive” each time. The result in [2] and in assay [5] was inactive.
Consider `Cc1cccnc1`, for which, in assay [10], the Potency entry was “inactive”.
Same read-out and setting: the entry for `CC[C@H](C)C(=O)O[C@H]1C[C@@H](C)C=C2C=C[C@H](C)[C@H](CC[C@@H]3C[C@@H](O)CC(=O)O3)[C@H]21` is “inactive”.
Consider `C=C(C)C(=O)O[C@H]1C[C@@H]2CC[C@@]1(C)C2(C)C`, for which the Potency result in [1], in [3], in [6], in assay [7] and in [8] was “inactive” in each case. The compound was called inactive in assay [2] and in assay [5]. Besides, the Potency in assay [9] was 4.3 µM (active) and inactive.
Regarding `O=C(O)CC(C(=O)O)C(CC(=O)O)C(=O)O` (stereo not drawn), the Potency result in assay [1], in assay [3], in assay [6], in assay [8] and in assay [9] was “inactive” in each case. Further, the outcome in assay [2] and in assay [5] was inactive.
Turning to `O=C(CC(C(=O)OC1CCCCC1)S(=O)(=O)O)OC1CCCCC1` (stereo not drawn), the Potency result in assay [1], in [3], in assay [6], in assay [7], in assay [8] and in assay [9] was “inactive” each time. The compound was classed as inactive in assay [2] and in [5].
With `c1ccc(OCCOc2ccccc2)cc1`, the Potency in assay [1] was 27.3 µM (active). In addition, the compound was classed as inactive in assay [2] and in assay [5]. Further, the Potency entry in [3], in [6], in assay [7], in [8] and in assay [9] was “inactive” each time.
Turning to `O=S1(=O)CC=CC1`, the Potency entry in assay [1], in [3], in assay [7], in assay [8] and in assay [9] was “inactive” each time. Moreover, the compound was called inactive in [2] and in [5]. In addition, the Potency in [6] was 6.62 µM (active) and inactive.
Turning to `CCC(O)OC(O)CC` (stereo not drawn), the Potency entry in assay [1], in [3], in [6], in assay [8] and in [9] was “inactive” each time. Besides, the outcome in assay [2] and in [5] was inactive.
As to `C/C=C1/CC2C=CC1C2` (stereo not drawn), the Potency result in [1], in [3], in [6], in [8] and in assay [9] was “inactive” throughout. The result in assay [2] and in assay [5] was inactive.
As to `FC(F)(F)c1ccc(Cl)c(Cl)c1`, the Potency entry in assay [1], in [3], in assay [6], in assay [7], in [8] and in assay [9] was “inactive” in each case. In addition, the compound was classed as inactive in assay [2] and in assay [5].
`CC(C)(C)[C@@H](O)[C@@H](Cc1ccc(Cl)cc1)n1cncn1`: the Potency result in [1], in assay [3], in assay [7], in [8] and in assay [9] was “inactive” in each case. Further, the call in [2] and in assay [5] was inactive.
For `O=C(O)c1cc(=O)c2c(OCC(O)COc3cccc4oc(C(=O)O)cc(=O)c34)cccc2o1`, the Potency entry in assay [1], in [3], in assay [6], in assay [10], in [7] and in assay [8] was “inactive” in each case. Further, the Potency entry in assay [9] is “inactive”. In addition, the compound was classed as inactive in [2] and in [5].
For `CCCCN(CCCC)CCCC`, the Potency result in assay [1], in assay [3], in assay [6], in assay [10], in [7] and in assay [8] was “inactive” throughout. For the same compound, the Potency result in assay [9] is “inactive”. The compound was called inactive in [2] and in assay [5].
Regarding `CCCCCCCCCCCCc1ccccc1`, the Potency entry in assay [1], in assay [3], in assay [6], in assay [8] and in [9] was “inactive” in each case. The compound was called inactive in assay [2] and in [5].
For `Cc1ccc2oc(=O)ccc2c1`, the Potency result in [1], in assay [3], in assay [6], in assay [7], in assay [8] and in [9] was “inactive” throughout. Further, the outcome in [2] and in assay [5] was inactive.
With `CCCCCCCCCC`, the Potency result in [1], in assay [3], in [6], in [7], in assay [8] and in assay [9] was “inactive” throughout. The call in assay [2] and in [5] was inactive.
As for `C#C[C@]1(O)CC[C@H]2[C@@H]3CCC4=CC(=O)CC[C@@H]4[C@H]3CC[C@@]21C`, the Potency entry in [1], in [3], in assay [7] and in assay [8] was “inactive” throughout. Besides, the compound was classed as inactive in assay [2] and in assay [5]. In addition, the Potency in assay [6] was 21.7 µM (active) and 29.8 µM (active); in assay [10] it was 1.37 µM (active) and 4.22 µM (active); in assay [9], 48.6 µM (active).
On to `Fc1ccc(Br)cc1`, for which the Potency result in assay [1], in [3], in assay [6], in assay [8] and in [9] was “inactive” in each case. For the same compound, the result in assay [2] and in assay [5] was inactive.
`COCCCOc1ccnc(CS(=O)c2nc3ccccc3[nH]2)c1C` (stereo not drawn): the Potency in assay [1] is 30.5 µM (active) and inactive; in assay [8], 48.4 µM (active) and inactive. Moreover, the call in assay [2] and in [5] was inactive. The Potency entry in assay [3], in assay [6], in assay [10], in [7] and in assay [9] was “inactive” each time.
